High-throughput results deposited in PubChem BioAssay by National Center for Advancing Translational Sciences (NCATS).
KB-3-1 cytotox = qHTS assay for MDR1-selective chemotherapeutics: Primary screen using the parental adenocarcinoma cell KB-3-1 | KB-3-1 viability, CellTiter-Glo ATP luminescence, 72 h | Potency, µM (doses to about 46.1 µM), actives largely listed as cytotoxic | actives 1.4% (n = 400,000) | AID 1347075, 2019; further: nearly all actives have a fitted effect of over 60% in size
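Luminescent ATP read-out (CellTiter-Glo) measures survival of drug-naive KB-3-1 cells after 72 h compound exposure at 37 °C. Titration series was screened from lowest to highest concentration, with DMSO vehicle plates as background controls.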
HT1080NT lethal = qHTS for induction of synthetic lethality in tumor cells producing 2HG: qHTS for the HT-1080-NT fibrosarcoma cell line | HT-1080-NT fibrosarcoma viability, CellTiter-Glo ATP luminescence, 48 h | Potency, µM (series often up to 46.1 µM), usual class: cytotoxic | actives 1.6% (n = 360,000);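 further: NT is the 2HG producing partner of a matched IDH1 knockdown line; nearly all actives have a fitted effect of over 55% in size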
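Compounds were tested in concentration-response format on HT-1080-NT cells for 48 hours at 37 degrees C. Cell viability came from CellTiter-Glo luminescence; curves were classified by r2, response magnitude and activity.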
HT1080 IDH1KD tx = qHTS for induction of synthetic lethality in tumor cells producing 2HG: qHTS for the HT-1080-IDH1KD cell line; HT-1080 IDH1 knockdown viability, ATP luminescence, 48 h; actives 2% (n = 360,000); Potency, µM (doses to about 46.1 µM), hits mostly cytotoxic; AID 686971, 2013
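Using the IDH1-knockdown HT-1080 line run in the same batch and compound series as the NT line, viability after 48 h at 37 °C was determined by CellTiter-Glo luminescence and expressed as % activity.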
DT40 TDP1 CPT = qHTS for Inhibitors of human tyrosyl-DNA phosphodiesterase 1 (TDP1): qHTS in cells in presence of CPT. chicken DT40 Tdp1-/-;hTDP1 cells + 20 nM CPT, ATP luminescence, 48 h. Potency, µM (doses to about 46.2 µM), usual class: inhibitors. actives 12% (n = 420,000). AID 686979, 2013; further: nearly all actives have a fitted effect of over 55% in size
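Cell growth measured by CellTiter-Glo luminescence after a minimum 48 h, 37 C compound exposure with 20 nM CPT in Tdp1-knockout DT40 cells stably expressing hTDP1, seeded 400/well; qHTS titration format.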
KB-V1 cytotox = qHTS assay for MDR1-selective chemotherapeutics: Primary screen using the drug-selected MDR subline cells KB-V1. KB-V1 MDR cells viability, CellTiter-Glo, 72 h. Potency, µM (highest dose often 46.1 µM), usual class: cytotoxic. actives 3.4% (n = 400,000). AID 1347076, 2019; further: nearly all actives have a fitted effect of over 60% in size
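KB-V1 cells (P-gp-expressing MDR subline of KB-3-1) in phenol-red-free DMEM with 10% FBS were exposed to library compounds over a concentration series for 72 h at 37 degrees C. Viability read by CellTiter-Glo luminescence; concentration-effect curves fitted after normalization.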
DT40 TDP1 no CPT = qHTS for Inhibitors of human tyrosyl-DNA phosphodiesterase 1 (TDP1): qHTS in cells in absence of CPT; DT40 Tdp1-/- hTDP1 cells, no CPT, ATP luminescence, 48 h; Potency, µM (series often up to 46.2 µM), usual class: inhibitors; actives 15% (n = 420,000); AID 686978, 2013; further: nearly all actives have a fitted effect of over 55% in size
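Seeded 400 DT40-hTDP1 cells/well (vehicle DMSO, no 20 nM CPT); pinned compounds; ≥48 hr at 37 °C; CellTiter-Glo luminescence as viability measure.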
Numbers stand for hits; . = inactive; ? = inconclusive; / = not tested or not shown; [ ] = dose if it differs, or a comment. Sampled rows, rich in hits. Any-hit rate of the full collection: about 19%. The call rests on the fitted dose curve; in most records, active means well fitted curve in the direction sought with a large enough effect; inconclusive means small, poorly fitted or top-dose-only effect, or another doubt; inactive means no such curve, though single readings can be large; an effect the other way counts as inactive or inconclusive.

SMILES	KB-3-1 cytotox	HT1080NT lethal	HT1080 IDH1KD tx	DT40 TDP1 CPT	KB-V1 cytotox	DT40 TDP1 no CPT
CCOc1ccc(-c2cc(CCCC(=O)NCCc3ccc(OCC)c(OCC)c3)no2)cc1	.	/	/	?	.	?
COc1ccc(CCNC(=O)c2cc(-c3cc(Cl)ccc3O)n[nH]2)cc1OC	?	?	.	?	?	12µM
CC(NC(=O)Cn1ccc2cc(S(=O)(=O)N3CCCCCC3)ccc21)c1ccccc1 (stereo not drawn)	.	/	/	?	.	18µM
Cc1cc(C)c2c(CC(=O)N(Cc3ccccc3)C3CCS(=O)(=O)C3)coc2c1 (stereo not drawn)	.	/	/	?	?	?
CCn1c(C(=O)NCc2ccccc2)cc2sc(Cl)cc21	.	/	/	?	.	?
O=C(Cn1c(=O)n(Cc2cccs2)c(=O)c2cccnc21)Nc1ccccc1F	.	/	/	.	.	.
COc1ccccc1Oc1ccc(N/C=C/C(=O)c2ccco2)cc1	.	.	.	?	.	18µM
CN(Cc1ccccc1)C(=O)c1ccc(S(=O)(=O)N(C)c2ccccc2)cc1	.	.	.	?	.	?
CCOc1ccc2nc(SC3CC(=O)N(c4ccc(OC)cc4)C3=O)sc2c1 (stereo not drawn)	.	?	?	2.9µM	.	4.6µM
CCCCn1c(N)c(N(CCC(C)C)C(=O)C2CCCC2)c(=O)[nH]c1=O	.	.	.	.	.	?
CCS(=O)(=O)N1Cc2ccccc2CC1C(=O)Nc1ncc(C)s1 (stereo not drawn)	.	.	.	.	?	.
Cc1cccc(-c2noc(CN(C(=O)c3ccc(Br)o3)C(C)C)n2)c1	.	.	.	?	?	.
CN(CCN1CCOCC1)C(=O)c1cc(COc2ccc(F)cc2Cl)on1	.	.	.	.	.	.
Cc1ccc(C(O)(CNCc2ccccc2)c2ccccc2)cc1 (stereo not drawn)	.	.	.	?	.	?
Cc1ccc2nc3ccc(N4CCCCCCC4)nn3c(=O)c2c1	.	.	.	?	?	?
O=[N+]([O-])c1cc2c(cc1/C=N\NS(=O)(=O)c1ccccc1)OCO2	.	.	.	9.2µM	.	?
COC(CNC(=O)c1ccc2c3c(onc13)-c1ccccc1C2=O)OC	?	23.1µM	?	2.91µM	.	3.26µM
C=CCc1c(C)nc(SC)nc1Nc1ccccc1	.	.	.	.	?	.
O=C(CSc1ccncc1)NCC1Cc2cccc(-c3cncnc3)c2O1 (stereo not drawn)	/	/	/	?	/	.
O=C1CS(=O)(=O)C2(C(=O)N(Cc3ccccc3)c3ccccc32)N1c1ccccc1 (stereo not drawn)	.	/	/	.	.	.
C=CCn1c(Cc2cccc3ccccc23)n[nH]c1=S	.	.	.	20.6µM	18.4µM	?
Cc1ccccc1-c1cc2nc(NCc3ccncc3)n(C)c(=O)c2s1	.	.	.	?	.	?
CCOc1ccc(-n2cc(-c3ccccc3)c3c(SC(C)C(=O)OC)ncnc32)cc1 (stereo not drawn)	.	.	.	?	.	?
COc1ccc(OCC(=O)NNC(=S)NC(=O)C2CC2)cc1	.	.	?	16.4µM	.	?
CCOC(=O)C1(CCOc2ccccc2)CCN(Cc2ccc(O)c(Cl)c2)CC1	.	.	.	16.4µM	.	13µM
SMILES	KB-3-1 cytotox	HT1080NT lethal	HT1080 IDH1KD tx	DT40 TDP1 CPT	KB-V1 cytotox	DT40 TDP1 no CPT
O=C(C[C@H]1CC[C@@H]2[C@H](COC[C@@H](O)CN2Cc2cccc(F)c2)O1)NCC1CCCCC1	?	.	.	20.6µM	?	20.6µM
Cc1cccc(CC(=O)NC2CC(=O)N(c3cccc(F)c3)C2)c1 (stereo not drawn)	/	/	/	.	/	.
COc1cccc(C(=O)N2C(C(=O)O)CSC2c2ccccc2Cl)c1 (stereo not drawn)	.	.	.	.	.	.
CN(C)c1ncc2ncc(=O)n(Cc3ccc(F)cc3)c2n1	/	/	/	10.3µM	/	20.6µM
O=C(/C=C/c1ccccc1)c1ccc2ccccc2c1	.	23µM	?	?	.	16µM
COc1ccccc1N1CCN(C(=O)COc2cc(C)cc3oc(=O)cc(C)c23)CC1	.	.	.	16µM	?	21µM
Cc1cc(C)c2nc(NC(=O)c3ccc(S(=O)(=O)N4CCc5ccccc54)cc3)sc2c1	/	/	/	.	/	.
FC(F)Sc1ccc(NC(=S)NC2CCCC2)cc1	.	.	.	?	?	16µM
CCCCCCCNC(=O)C1(CC2CC(c3cccc(Br)c3)=NO2)CCN(C(=O)Cc2ccc(F)cc2)CC1 (stereo not drawn)	.	.	.	?	.	16.4µM
COc1ccc(C2C(C#N)=C(C)NC3=C2C(=O)c2ccccc23)cc1 (stereo not drawn)	.	.	.	?	.	26µM
CCCN1C(=O)C(NC(=O)c2ccccc2OC)(C(F)(F)F)C(C(=O)OC)=C1C (stereo not drawn)	.	/	/	?	.	?
CN1CCN(C(c2cccc(Br)c2)c2sc3nc(-c4ccco4)nn3c2O)CC1 (stereo not drawn)	.	/	/	.	.	.
COc1cc(-c2nnc3sc(-c4ccncc4)nn23)cc(OC)c1OC	.	.	.	?	.	.
Cc1nnc(N/N=C/c2cccc(C(F)(F)F)c2)n1N	.	?	?	.	.	.
O=C(COC(=O)c1ccc2c(c1)OCCO2)NCc1ccc(Cl)cc1	.	.	?	?	?	?
COc1cc(NC(=O)c2cccnc2)ccc1NC(=O)c1ccccc1Cl	.	.	.	.	.	?
CC1(C)N=C(N)N=C(N)N1c1ccccc1	?	3.7µM	1.6µM	0.73µM	?	0.13µM
COc1ccc(/C=N/n2c(COc3ccccc3)n[nH]c2=S)cc1OC	.	.	.	.	.	.
CCN(CC)S(=O)(=O)c1ccc(C)c(NC(=O)CNc2cccc(S(=O)(=O)N3CCCC3)c2)c1	.	.	.	18µM	.	13µM
CCOc1ccc(C(=O)Nc2ccc(C(=O)OCc3cc(=O)n4nc(CC)sc4n3)cc2)cc1	/	/	/	.	/	?
O=C(NCC1Cc2cccc(-c3ncccn3)c2O1)C1CCCO1 (stereo not drawn)	/	/	/	.[9.04 µM]	/	.
O=C1c2c([N+](=O)[O-])cc([N+](=O)[O-])cc2S(=O)N1Cc1ccccc1 (stereo not drawn)	.	.	.	.	.	.
CN(C)c1ncc(S(=O)(=O)c2ccc(Cl)cc2)c(-c2ccc(Cl)cc2Cl)n1	?	.	.	.	18µM	?
